Pf Dd2 inh = blocks in vitro growth of P. falciparum Dd2 | Potency, µM (series often up to 28.9 µM), inactives show at the top dose activity, negative = inhibition, hits mostly inhibitors | P. falciparum Dd2 growth, SYBR Green, 72 h | hit rate 4.3% among 120,000; active = well fitted inhibition curve with a large enough effect;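 also: plate controls were DMSO vehicle for no effect and reference drug for full effect; nearly all actives have a fitted effect of over 65% in size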
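Infected erythrocytes (Dd2, 0.3% parasitemia, 2.5% hematocrit final) are added to compound in RPMI-1640/Albumax II medium, grown 72 h at 37C in low oxygen, then lysed with saponin/Triton-X containing SYBR Green and read by fluorescence.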
An asterisk follows results filed as active; i = inactive; [ ] = another dose, or the depositor's remark. The entries come from a sample that favours hits as a whole. Potency is read from the fitted curve at half-maximal effect.

SMILES	Pf Dd2 inh
Cc1ccc(C)c(NC(=O)c2nnn(CC(=O)Nc3cccc(C)c3C)c2N)c1	2.4%
Cc1ccc(CCC(=O)N2CC[C@@](O)(C3CCOCC3)[C@H](C)C2)cc1	-3.4%
CCOc1ccc(-n2c(-c3ccccc3)c(C)n3c4c(=O)n(C)c(=O)n(C)c4nc23)cc1	-7.4%
Cn1cccc1-c1nc(-c2nnn3c2COC(c2ccccc2Cl)C3)no1 (configuration not stated)	i
Cc1ccc(-c2cc(C(=O)N3CCCC3c3nncn3C(C)C)[nH]n2)cc1 (configuration not stated)	-14.5%
O=C(c1ccccc1)N1CCN(CCc2ccccn2)CC1	25.8%
CCCCC(=O)N1CCc2cc(OC)c(OC)cc2C1COc1ccc(C(=O)OCC)cc1 (configuration not stated)	11.2µM*
O=C(Cn1nc2n(c1=O)CCCC2)Nc1cccc(Br)c1	50.4%
O=C(N[C@@H]1CCC[C@@H]1C(=O)NCc1ccc(OC(F)(F)F)cc1)c1ccncc1	-11.9%
NCCC(=O)N1Cc2ccccc2CC2(CCCCN2CC2CCNCC2)C1 (configuration not stated)	18.1%
O=C1Nc2ccccc2CC12CCCN(CC1CCCCC1)C2 (configuration not stated)	-20.6%
Cc1ccc(C)c(N2CCN(Cc3csc(C)c3C)CC2)c1	i
CC1=C[C@@H](CNC2CCN(C)CC2)[C@H](C(C)C)C[C@H]1Cc1nc2ccc(F)cc2[nH]1	-21.8%[44.1 µM]
COc1cccc([C@@H]2Nc3ccc(C(=O)O)cc3[C@@H]3C=CC[C@@H]32)c1OC	1.6%
N#Cc1ccc(C(=O)NC2CCN(c3cc(-c4ccc(Cl)cc4)[nH]n3)CC2)cc1	i
COc1ccccc1-c1ccnc(-c2nnc(C)n2Cc2ccccc2)c1	-7.6%[44.1 µM]
CC1CCCN(C(=O)Cn2ccn3nc4c(c3c2=O)CCCC4)C1 (configuration not stated)	-18.5%
O=C(NC1CCN(c2cc(C(F)(F)F)ncn2)CC1)c1ccccc1	26.7%
CCN1CC2(CCN(C(=O)COC(C)C)CC2)CC(c2ccccc2)C1=O (configuration not stated)	5.1%
COc1ccc(-n2nc(C(=O)N3CCN(c4cccc(C)c4)C(C)C3)c3c4ccccc4n(C)c3c2=O)cc1 (configuration not stated)	11.2µM*
COc1ccc(C(=O)Nc2nc3ccccc3n2CCOc2ccc(Cl)cc2)cc1	11.2µM*
CCc1cccc(NC(=O)c2oc3ccc4c(c3c2C)C(=O)CC(C)(C)O4)c1	10µM*
O=C(c1ccc2c(c1)CCN2S(=O)(=O)c1ccccc1)N1CCN(c2ccccc2F)CC1	45.4%
O=C(NC[C@H]1OC[C@@H](NCc2ccc(F)cc2)[C@@H]1O)c1ccncc1	17.1%[44.1 µM]
COC(=O)c1ccc(OCC2c3cc(OC)c(OC)cc3CCN2C(=O)c2ccc(OC)cc2)cc1 (configuration not stated)	7.08µM*
SMILES	Pf Dd2 inh
O=C(CCC[C@@H]1[C@H]2CCCN3CCC[C@@H](CN1C(=O)c1ccccc1F)[C@@H]23)N1CCOCC1	-10.0%
Cc1ccc2nc(-c3ccccn3)c(Nc3ccc(F)cc3)n2c1	3.98µM*
COCC1CN(C(C)=O)CC12CCN(C(=O)c1cc3ccccc3[nH]1)CC2 (configuration not stated)	-9.0%
Cc1ccccc1Cn1c(SCc2ccc(C(=O)NC3CCCC3)cc2)nc2ccncc21	-10.4%
COc1ccc(CNc2nccc(CCC(F)(F)F)n2)cc1OC	-7.3%
Cn1nc(C(=O)N2CC[C@H]3C(=O)NCCCCCCN(Cc4ccncc4)[C@@H]3C2)c2ccccc21	i
O=C(c1cccc2c1CCN2C(=O)C1CC1)N1CCCCC1	-13.6%
O=C(NCc1ccccn1)c1c(OCC2CC2)cc(=O)n2c1CCCCC2	11.8%
COCc1ccc2c(c1)c(OC(C)(C)C(=O)NCCCn1ccnc1)nn2Cc1cccnc1	13.2%
COc1ccc(Cl)cc1C(=O)N1CCCN(c2cc(-c3ccc(F)cc3)[nH]n2)CC1	i
O=C(c1ccc(F)c(Cl)c1)N1CCC2(CC1)CN(c1ccccc1)C2=O	-23.6%
COc1ccc(-c2nc(C3CC(=O)N(C4CCCCC4)C3)no2)cc1 (configuration not stated)	61.1%
COc1ccc(CN2CCCc3nc(C)nc(-c4ccc(O)cc4)c3C2)cc1	-40.8%
COc1ccc(-c2noc([C@@H](C)NC(=O)c3cc(C)oc3C)c2C(=O)O)cc1	22.9%[44.1 µM]
O=C1NCCCCCN(Cc2cccnc2)[C@H]2CCC[C@@H]12	i
COc1ccc(CCNC(=O)CCCCn2c(=O)c3ccccc3n(CC(=O)Nc3ccccc3C)c2=O)cc1OC	-18.2%
CC(C)C[C@@H]1N[C@H](C(=O)NCCOc2ccccc2)Cc2c[nH]c3cccc1c23	12.6µM*
COc1ccccc1N1CCN(C2CCCN(C3CCN(Cc4ccccc4)CC3)C2)CC1 (configuration not stated)	12.6µM*
